Results from PubChem BioAssay (NCI).
Values joined by “and” are separate entries in the source; they are usually repeats but may differ in a detail not shown here. Equal values may be shown once. The panel holds about 83,000 compounds, 20% with a hit somewhere; the sample as a whole holds those more often.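 Testing used 96-well plates and a 48-hour single-concentration exposure. Example: -40 means 40% of the starting cells died.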 Unmarked numbers belong to inactive results. Active and inactive are the calls of the source.

Tested on: PC-3 prostate
Experiment: NCI-60 one-dose screen, 48 h (100 = growth as untreated, 0 = no growth, -100 = all killed)
Settings: 4.75 µM
Procedure: Growth inhibition of the PC-3 human tumor cell line is measured as a screen for anti-cancer activity. Cells are grown in 96 well plates and exposed to the test compound for 48 hours. Compounds are tested at a single concentration, which is 10^-5 M for most compounds. The reported endpoint is percent growth (GI% or GIPRCNT), where numbers from 0 - 100% represent growth inhibition, and numbers from -100% - 0 represent cell death. For example, a value of 40 represents 60% growth inhibition. A value of 0 means no net growth occurred over the course of the experiment. A value of -40 indicates 40% of cells at the beginning of the experiment died by the end of the experiment. A value of -100 means all cells are dead at the end of the experiment.
NCI-60 Human Tumor Cell Lines Screen was performed using the standard one-dose NCI protocol, which is described in more detail at https://dtp.cancer.gov/discovery_development/nci-60/default.htm.
Compounds with GIPRCNT values below 10 were considered active. Activity score was based on GIPRCNT using the following formula: […]
Score is 0 for GIPRCNT values of 100 or above, 50 for GIPRCNT values of 0, and 100 for GIPRCNT values of -100.

SMILES | growth
CC(=O)OCC1OC([S-])C(OC(C)=O)C(OC(C)=O)C1OC(C)=O.[Au+].c1ccc(CN2[CH-]N(Cc3ccccc3)C(c3ccccc3)=C2c2ccccc2)cc1 | 4.86% (active)

Same assay, conditions: 10 µM

SMILES | growth
CC(=O)OCC1OC([S-])C(OC(C)=O)C(OC(C)=O)C1OC(C)=O.[Au+].c1ccc(CN2[CH-]N(Cc3ccccc3)C(c3ccccc3)=C2c2ccccc2)cc1 | 9.73% (active)
O=C(O)CCCc1ccc(N(CCCl)CCCl)cc1 | 85.3% and 64.5%

Same assay, conditions: 10 µM unless noted

SMILES | growth
O=c1c2ccccc2nc(-c2ccccc2Cl)n1-c1nnc(C(F)(F)F)s1 | 20%
CCC(Br)(CC)C(=O)NC(N)=O | 91.4%
O=C(Cc1ccccc1)NC(O)C(Cl)(Cl)Cl (stereo not given) | 106%
CC[C@@H](C)C(=O)O[C@H]1[C@H](O)[C@H]2[C@@H](CN3C[C@@H](C)CC[C@H]3[C@@]2(C)O)[C@@H]2C[C@]34O[C@]5(O)[C@@H](OC(=O)[C@@](C)(O)CC)CC[C@@]3(C)[C@@H]5[C@@H](OC(C)=O)[C@@H](OC(C)=O)[C@H]4[C@@]21O | 75.8%
O=C=Nc1ccc(Br)cc1 | 78.8%
C[C@]12C[C@H](c3ccoc3)OC(=O)[C@H]1CC[C@@]1(C)[C@@H]2[C@H]2C=C[C@]1(O)C(=O)O2 | 74.8%
C[N+]1(CC#CC[N+]2(C)CCCC2)CCCC1 | 92.7%
COc1ccc(CN)cc1OC | 106% and 93.5%
CCCCOC(N)=O | 108%
O=C(NC1=NCC[Se]1)c1ccccc1O | 54.9%
ClCc1ccc(Cl)c(Cl)c1 | 91.9%
CCCCCCCCCCCCCCCCCC1OCC(COC(=O)O[C@@H](C(=O)O[C@H]2C[C@@]3(O)[C@@H](OC(=O)c4ccccc4)[C@@H]4[C@]5(OC(C)=O)CO[C@@H]5C[C@H](O)[C@@]4(C)C(=O)[C@H](OC(C)=O)C(=C2C)C3(C)C)[C@@H](NC(=O)c2ccccc2)c2ccccc2)O1 (stereo not given in full) | 39.9%
O=S(OO)c1cc(Cl)c(O)c(Cl)c1 (stereo not given) | 94.7%
N#CCN(CC#N)[N+](=O)[O-] | 95.4%
CCN1C(=O)CC(=O)N(CC)C1=S | 100%
COc1ccc(N(CC(=O)NCCC[Te]c2ccccc2)C(=O)c2ccccc2)cc1 | 7.26% (active)
CC1(C)C2CCC1(CS(=O)(=O)O)C(=O)C2 (stereo not given) | 94.6% and 94.5%
C[C@]12CC[C@H]3[C@@H](CC=C4c5nc(-c6ccc(Br)cc6)sc5CC[C@@]43C)[C@@H]1CC[C@@H]2O | 101%

SMILES | growth
C[C@]12CCc3sc(Nc4ccc(O)cc4)nc3C1=CC[C@@H]1[C@@H]2CC[C@]2(C)C(=O)CC[C@@H]12 | 39.1%
O=C(O)c1ccc(=O)[nH]c1 | 103% and 90.1%
[N-]=[N+]=CC(=O)CCC(=O)C=[N+]=[N-] | 86%
O=[N+]([O-])c1cc(Cl)c(Cl)cc1Cl | 96.1% and 102%
Nc1ccc2c(c1)Cc1cc(N)ccc1-2 | 84.9%
C[Se]/C=C1/C(=O)N(c2c(Cl)cccc2Cl)c2ccccc21 | 31.3%
Cc1ccc(C(=O)O[C@H](C(=O)O)[C@H](OC(=O)c2ccc(C)cc2)C(=O)O)cc1 | 101%
CCOC(=O)P(=O)(OCC)OCC | 92.5%
N[C@@H](CCC(=O)CCl)C(=O)O | 100% [20 µM]
COC(=O)C12C3C4C1C1C2C3C41NC(=O)c1csc([C@@H](C[C@H](C(C)C)N(C)C(=O)[C@@H](NC(=O)[C@H]2CCCCN2C)C2CC2)OC(C)=O)n1 (stereo not given in full) | 23.5%
Cc1ccccc1-n1c(/C=C\c2ccccn2)nc2ccccc2c1=O | 56.5%
Cc1cc[c-]cc1.Fc1c[c-]c(-c2ccccn2)c(F)c1.[Pt+2].c1ccc([PH+](c2ccccc2)c2ccccn2)cc1 | 37.4%
CCN1C(=O)NC(=O)C(C)(N2C(=O)c3c(F)c(F)c(F)c(F)c3C2=O)C1=O (stereo not given) | 12.3%
CCC1CCC(=O)O1 (stereo not given) | 97.8% and 105%
Cn1cc(-c2csc(-c3cn(CCCCN4CCOCC4)c4ccc(F)cc34)n2)c2cccnc21 | 49.3%
CCCCCCCCCCCCCCCC[n+]1ccccc1 | -48.7% (active) and -80.9% (active)
NC(=O)c1c(Br)c(Br)c(Br)c(Br)c1C(=O)O (tested in a mixture with another compound) | 90.8% and 86.6%
O=C1C=C(N2CC2)c2ccccc2C1=O | 44.3%

Same assay, conditions: 75 µM

SMILES | growth
O=C(O)CCCc1ccc(N(CCCl)CCCl)cc1 | 45.3%
